Screens: PubChem BioAssay, National Center for Advancing Translational Sciences (NCATS)
Pol eta inh-1: blocks human DNA polymerase eta activity | recombinant Pol eta, fluorescent DNA replication assay | 1.2% of 390,000 active | AID 588591 | Q9Y253 | Potency, µM (highest dose often 114 µM), for the others: top-dose activity change, negative = inhibition, usual class: inhibitors; also: potency is read from the fitted curve at half-maximal effect; % is scaled to controls: 0 for no effect and ±100 for the full control effect
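Pol eta at 10 nM preincubated with compounds 15 min at room temperature; reaction started with fluorescent substrate (50 nM final) and read kinetically at 0 and 10 min.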
PI5P4K alpha inh: PI5P4K alpha (human) kinase inhibition; max response, %; PI5P4Kalpha enzyme, ADP-Glo luminescence, 60 min; active compounds read low; AID 652105; 1.2% of 330,000 active; P48426; active = max response of -50% or lower; inconclusive = between -30% and -50%; inactive = -30% or higher; also: value at the top dose of about 77 µM; % is scaled to controls: 0 for no effect and ±100 for the full control effect
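Single end-point luminescence (ADP-Glo) quantified ADP from PI5P4Kalpha turnover; ATP 5 microM final, 1 h at RT, 0.1% CHAPS and 0.28 mM EGTA in HEPES pH 7.4.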
Pol kappa inh: blocks human DNA polymerase kappa activity | purified Pol kappa, fluorescent DNA synthesis assay, 10 min | 0.53% of 400,000 active | Potency, µM (titrated, usually from 107 µM), for the others: at the top dose activity, negative = inhibition, usual class: inhibitors; also: potency is read from the fitted curve at half-maximal effect; % is scaled to controls: 0 for no effect and ±100 for the full control effect
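Kinetic fluorescence readout at 0 and 10 min followed reaction start with substrate at 50 nM final. Beforehand, enzyme (10 nM Pol kappa) stood 15 min with compound at room temperature; buffer-only wells were negative controls.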
Pol beta inh: inhibitors of human DNA polymerase beta. Potency, µM (highest dose often 114 µM), for inactives: top-dose activity change, negative = inhibition, hits mostly inhibitors. Pol beta primer extension/strand displacement, fluorescence kinetic. P06746. 1.3% of 340,000 active; also: potency is read from the fitted curve at half-maximal effect; % is scaled to controls: 0 for no effect and ±100 for the full control effect
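Kinetic readout of DNA synthesis with strand displacement by Pol beta. Compound and 10 nM enzyme sit 15 min at room temperature; 50 nM substrate starts the reaction, read immediately and at 10 min.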
Pol iota inh: inhibitors of human DNA polymerase iota; Pol iota fluorescent replication assay, 10 min; AID 588590; 1% of 390,000 active; Potency, µM (titrated, usually from 115 µM), for the others: at the highest dose activity, negative = inhibition, usual class: inhibitors; Q9UNA4; also: potency is read from the fitted curve at half-maximal effect
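Pol iota at 10 nM preincubated 15 min with compounds at room temperature; reaction started with fluorescent substrate, 50 nM final. Fluorescence read kinetically at 0 and 10 min; buffer-only wells as negative control.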
WRN helicase inh-1: WRN helicase (human) inhibition; AID 651768; 0.46% of 360,000 active; Potency, µM (highest dose often 114 µM), inactives show at the top dose activity change, negative = inhibition, actives largely listed as inhibitors; WRN helicase unwinding, fluorescent forked duplex, kinetic; Q14191; also: potency is read from the fitted curve at half-maximal effect; % is scaled to controls: 0 for no effect and ±100 for the full control effect; nearly all actives have a fitted effect of over 55% in size
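Kinetic fluorescence helicase assay: unwinding of a quenched forked DNA duplex (100 nM final) with 2 mM ATP final raises red fluorescence (525/598 nm). Compounds sat 15 min at room temperature with 20 nM WRN beforehand.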
TbPGK inh: blocks T. brucei phosphoglycerate kinase; 79% of 500 active; TbPGK coupled GAPDH assay, Kinase-Glo luminescence; shares compounds with Pol kappa inh; Potency, µM (titrated, usually from 57.5 µM), for inactives: top-dose activity change, negative = inhibition, hits mostly inhibitors; AID 686980; also: potency is read from the fitted curve at half-maximal effect; % is scaled to controls: 0 for no effect and ±100 for the full control effect; nearly all actives have a fitted effect of over 65% in size
POLI cherry-pick: Human Pol iota inhibitor confirmatory assay | Pol iota primer extension, TAMRA/BHQ fluorescence | shares compounds with Pol kappa inh | Potency, µM, actives largely listed as inhibitors | 77% of 1,500 active; also: potency is read from the fitted curve at half-maximal effect
Pol eta inh-2: confirmation of human DNA polymerase eta inhibitors | shares compounds with Pol eta inh-1 | Pol eta primer extension, TAMRA/BHQ fluorescence, 10 min | Potency, µM, hits mostly inhibitors | 64% of 2,600 active; also: potency is read from the fitted curve at half-maximal effect
WRN helicase inh-2: WRN helicase inhibition, cherry-pick retest | shares compounds with WRN helicase inh-1 | WRN helicase DNA unwinding, fluorescence kinetic | Potency, µM (top dose mostly 57.1 µM), inactives show at the highest dose activity, negative = inhibition, hits mostly inhibitors | 63% of 610 active | AID 720497; also: potency is read from the fitted curve at half-maximal effect; nearly all actives have a fitted effect of over 65% in size
TO DNA binding: DNA binding via thiazole orange displacement. shares compounds with WRN helicase inh-1. thiazole orange DNA binding displacement, fluorescence. Potency, µM (doses to about 57.1 µM), inactives show at the top dose activity change, negative = inhibition, hits mostly inhibitors. 10% of 610 active. AID 720499;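 also: drop in dye fluorescence marks compound binding to DNA; potency is read from the fitted curve at half-maximal effect; % is scaled to controls: 0 for no effect and ±100 for the full control effect; nearly all actives have a fitted effect of over 60% in size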
BLM counter: BLM helicase inhibition, WRN selectivity check | shares compounds with WRN helicase inh-1 | Recombinant BLM helicase DNA unwinding, red fluorescence | Potency, µM (series often up to 57.1 µM), for inactives: at the highest dose activity change, negative = inhibition, actives largely listed as inhibitors | 60% of 610 active; also: potency is read from the fitted curve at half-maximal effect; nearly all actives have a fitted effect of over 60% in size
ADP-Glo interf: ADP-Glo luciferase interference, PI5P4K counter-screen. shares compounds with PI5P4K alpha inh. ADP-Glo detection counter-screen, luciferase luminescence, no enzyme. Potency, µM (highest dose often 76.9 µM), without a hit: at the highest dose activity change, negative = inhibition, hits mostly inhibitors. 1,100 tested, under 10 active. AID 743285
An asterisk follows results filed as active; ? = inconclusive; . = no result shown; [ ] = remark or other dose. The list is not random: actives were taken first. Their share in the collection is about 2.8%. Unless noted, calls follow the shape of the dose curve; as a rule, active = well fitted curve in the direction sought with a large enough effect; inconclusive = small, poorly fitted or top-dose-only effect, or another doubt; inactive = no such curve, though single readings can be large; an effect the other way counts as inactive or inconclusive.

SMILES	Pol eta inh-1	PI5P4K alpha inh	Pol kappa inh	Pol beta inh	Pol iota inh	WRN helicase inh-1	POLI cherry-pick	Pol eta inh-2	ADP-Glo interf	others
Cc1cc(NC(=O)CSc2cn(CCNC(=O)c3ccccc3)c3ccccc23)no1	?	-76*	11µM*	19%	?	32µM*	8.4*	11*	0%	TbPGK inh=1.2µM*;WRN helicase inh-2=12µM*;TO DNA binding=-14%;BLM counter=3.4µM*
Cc1cc(C)c2nc(-c3ccccn3)cc(C(=O)Nc3ccc(S(=O)(=O)Nc4onc(C)c4C)cc3)c2c1	8.9µM*	-66*	?	?	8.9µM*	40µM*	21*	8.5*	-1%	WRN helicase inh-2=15µM*;TO DNA binding=?;BLM counter=6.8µM*
COCCOC(=O)c1c(C)nc(SCC(=O)Nc2ccc(OC)cc2)c(C#N)c1-c1ccco1	?	10	-15%	4%	?	6%	.	.	.
CCN(CC)C(=O)c1cc(Cl)ccn1	-18%	?	0%	32%	10%	-36%	.	.	-2%
COCCN(C(=O)COC(=O)c1cc2c(s1)CCC2)c1c(N)n(Cc2ccccc2)c(=O)[nH]c1=O	0.71µM*	-87*	4.5µM*	.	3.2µM*	8.9µM*	1.9*	2.1*	0%	TbPGK inh=0.82µM*;WRN helicase inh-2=2.2µM*;TO DNA binding=?;BLM counter=0.43µM*
Cc1ccc(NN2C(=O)C=C(c3ccccc3)C2=O)cc1	-6%	-13	-4%	3%	?	?	.	.	.	WRN helicase inh-2=-20%;TO DNA binding=-6%;BLM counter=-22%
CCCc1cc(=O)oc2c(C)c(OCC(=O)N3CCC[C@@H]3C(=O)O)ccc12	3%	0	11%	11%	10%	1%	.	.	.
N#Cc1c(SCC(=O)Nc2nncs2)sc2c(O)cc(=O)[nH]c12	7.1µM*	-76*	8.9µM*	4µM*	2µM*	14µM*	19*	19*	1%
Cc1cc2[nH]c3c4ccccc4nc(C)c3c2cc1C	-19%	-52*	79µM*	.	14µM*	22%[11.6 µM]	42*	.	6%
Cn1cccc1C(=O)OCc1nc2ccccc2c(=O)[nH]1	20µM*	-53*	71µM*	.	18µM*	-10%[11.6 µM]	47*	?	-11%
COc1ccc(OCC(=O)Nc2cc(-c3ccccc3F)nn2-c2ccccc2)cc1	-8%	.	2%[60.1 µM]	1%	12%	.	.	.	.
Cc1ccc(-c2noc(-c3ccccc3NC(=O)C3CC(=O)N(c4ccccc4C)C3)n2)cc1 (stereo unspecified)	-8%	.	12%	4%	-1%	.	.	.	.
N#Cc1cc(N)ccc1-n1cccc1	-24%	-1	-5%	2%	49%	1%	.	.	.
